A selection: hits, their analogues and other compounds. The true share with any hit is near 1.3%.
Fam108B counter: Fam108B inhibition, counter-screen for RBBP9 inhibitors | inhibition, % at 9.51 µM | hit rate 0.33% among 300,000 | recombinant Fam108B, FP-Rh probe fluorescence polarization;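 active = inhibition above the screen mean inhibition plus 3 SD, computed separately per campaign, cut at about 18% in these data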;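 note: inhibitors lower polarization as less probe binds the enzyme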
PREPL inhibitor: inhibitors of human prolyl oligopeptidase-like enzyme PREPL; Q4J6C6; recombinant PREPL, fluorescence polarization activity-based probe; inhibition, % at 5.96 µM; hit rate 0.68% among 320,000;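 note: 0% = enzyme with DMSO and 100% = wells lacking enzyme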
Target sequence (Q4J6C6 whole entry, looked up): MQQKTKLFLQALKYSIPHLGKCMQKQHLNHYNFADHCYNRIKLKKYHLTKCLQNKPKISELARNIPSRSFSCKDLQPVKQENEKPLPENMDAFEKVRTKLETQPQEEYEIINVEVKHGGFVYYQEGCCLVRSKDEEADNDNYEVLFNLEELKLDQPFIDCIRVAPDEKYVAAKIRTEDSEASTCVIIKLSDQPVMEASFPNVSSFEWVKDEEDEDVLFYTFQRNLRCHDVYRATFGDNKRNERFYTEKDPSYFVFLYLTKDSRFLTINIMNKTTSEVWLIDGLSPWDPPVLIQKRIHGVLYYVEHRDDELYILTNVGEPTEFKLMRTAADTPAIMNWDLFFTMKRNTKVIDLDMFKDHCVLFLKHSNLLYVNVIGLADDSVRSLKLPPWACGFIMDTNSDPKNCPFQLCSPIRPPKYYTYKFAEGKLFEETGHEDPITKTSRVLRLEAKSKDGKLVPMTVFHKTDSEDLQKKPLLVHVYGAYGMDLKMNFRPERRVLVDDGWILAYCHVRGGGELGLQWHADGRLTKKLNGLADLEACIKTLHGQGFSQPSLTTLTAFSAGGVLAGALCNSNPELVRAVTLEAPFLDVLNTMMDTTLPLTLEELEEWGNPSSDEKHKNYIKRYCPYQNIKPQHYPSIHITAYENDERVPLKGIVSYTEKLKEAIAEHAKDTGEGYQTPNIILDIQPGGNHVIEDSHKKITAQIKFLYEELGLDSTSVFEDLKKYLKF
LYPLA1 counter: LYPLA1 (human) inhibition in PME1 counter-screen; O75608; recombinant LYPLA1, FP-Rh probe fluorescence polarization; inhibition, % at 5.9 µM; hit rate 0.16% among 320,000;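 active = inhibition above the mean of all tested compounds plus 3 SD, set per campaign, cut at about 14% in these data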;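 note: inhibitors block serine hydrolase probe labeling of LYPLA1 so polarization falls; 0% = enzyme with DMSO and 100% = wells lacking LYPLA1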
LYPLA2 counter: blocks human lysophospholipase 2, a PME1 counter-screen; recombinant LYPLA2, FP-Rh probe fluorescence polarization; hit rate 0.38% among 320,000; inhibition, % at 5.9 µM;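 active = inhibition above the screen-wide mean plus 3 SD, limit set per campaign, cut at about 26% in these data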;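 note: 0% = LYPLA2 with DMSO and 100% = wells lacking LYPLA2 enzyme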
PME-1 primary: blocks human protein phosphatase methylesterase 1; Q9Y570; recombinant PME-1, FP-Rh probe fluorescence polarization; inhibition, % at 5.9 µM; hit rate 0.53% among 320,000; AID 2130;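 active = inhibition above the campaign mean of all compounds plus 3 SD, cut at about 26% in these data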;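 note: competitive labeling of PME-1 active site by serine hydrolase directed probe; 0% = PME-1 with DMSO and 100% = wells lacking PME-1 enzyme; inhibitors block probe labeling so polarization falls and inhibition rises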
PREPL confirm: human PREPL inhibition, confirmation; inhibition, % at 5.96 µM; shares compounds with PREPL inhibitor; recombinant PREPL, fluorescence polarization activity probe; hit rate 67% among 2,000;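 note: 0% = protein with DMSO and 100% = wells lacking protein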
* hit, by the source's call; . = no result shown. Cut-off read from the data, not from the text of the source, unless noted: active = inhibition above about 43%; inactive = the rest.

SMILES	Fam108B counter	PREPL inhibitor	LYPLA1 counter	LYPLA2 counter	PME-1 primary	PREPL confirm
NCCCC(=O)OC1N=C(c2ccccc2Cl)c2cc(Br)ccc2NC1=O (stereo not given)	0	5	-4	-2	0	.
CCOc1ccccc1CN1C2CCC1CC(c1ccc(C)cc1)C2 (stereo not given)	3	10	6	9	-1	.
C[C@]12CCC3C(CC[C@H]4C[C@@H](O)CC[C@]34C)C1C/C(=N/O)[C@@H]2O (stereo not given in full)	.	2	.	.	.	.
COc1ccc2c3c([nH]c2c1)C(C)NCC3 (stereo not given)	2	67*	-7	-4	-2	4
CCOc1ccccc1N=C1SCCCN1C	-2	12	-1	-3	-2	.
CN1CCc2cc3c(c4c2C1Cc1ccccc1-4)OCO3 (stereo not given)	16	46*	6	15	13	40
C#CCOc1ccc2c(c1)c(C(C)=O)c(C)n2Cc1ccccc1	0	5	-5	-12	2	.
COc1ccc2[nH]c(C)c(CCNCc3cc(OC)c4c(c3)OCO4)c2c1	.	74*	-1	-3	1	66*
COc1ccc2c(c1)c(CCN)c(C)n2Cc1ccccc1	5	45*	1	1	7	42
O=C1NC(=S)NC(=O)C1=Cc1ccc(Br)s1	1	-4	0	-1	-1	.
C[C@]12CCC3C(CC[C@H]4C[C@H](O)CC[C@]34C)C1C[C@H](O)[C@@H]2O (stereo not given in full)	.	10	.	.	.	.
CC(C)Nc1ccc(Nc2ccccc2)cc1	-1	77*	2	11	2	55*
CC1=NCCc2c1[nH]c1ccccc21	8	57*	-4	-5	-11	27
CN(C)C(=O)Oc1ccc2c(c1)O/C(=C\c1cccc(Cl)c1)C2=O	2	-1	3	-1	1	.
C=C(C)[C@@]12OC3(c4ccccc4)O[C@@H]1C1[C@@H]4O[C@]4(CO)[C@@H](O)[C@]4(O)C(=O)C(C)=C[C@H]4[C@@]1(O3)[C@H](C)[C@H]2OC(=O)/C=C/C=C/c1ccccc1 (stereo not given in full)	-18	13	-12	-27	-15	.
C=CCn1c(O)c(C(CC)=NCCc2ccccc2)c(=O)[nH]c1=O	-1	19	2	7	-1	.
O=C(c1ccc2c(c1)N(Cc1ccc(F)cc1)CCS2)N1CCC2(CC1)OCCO2	0	67*	1	2	14	63*
COC(=O)C1=C(c2cccc(OCc3ccccc3)c2)C[C@@H]2CC[C@H]1N2C(=O)NC1CCN(Cc2ccccc2)CC1	.	51*	0	-2	-1	44*
COC(=O)[C@H]1C[C@@H]1[C@H](NP(=O)(c1ccccc1)c1ccccc1)c1ccccc1	-2	47*	-1	-9	-4	47*
CCOc1cccc(=NC2CCCCC2)c2c(C)n(C)c(C)c12	-1	48*	2	4	-7	50*

High-throughput results from PubChem BioAssay.
